Screening results deposited in PubChem BioAssay by several laboratories.
GDH-TPI counter-1 – GDH-TPI coupled enzyme inhibition counter-screen; inhibition, % at 4.8 µM; GDH-TPI coupled enzyme counterscreen, NADH absorbance; 1.2% of 360,000 active; in the data active = inhibition above about 30%;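 also: 0% = DMSO wells and 100% = wells lacking the enzyme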
DUSP3 inh – inhibitors of human VHR1 phosphatase (DUSP3). AID 1654. 0.52% of 290,000 active. P51452. inhibition, % at 13.3 µM. recombinant VHR phosphatase, pNPP absorbance; in the data active = inhibition above about 50%
Target sequence (P51452 whole entry, looked up): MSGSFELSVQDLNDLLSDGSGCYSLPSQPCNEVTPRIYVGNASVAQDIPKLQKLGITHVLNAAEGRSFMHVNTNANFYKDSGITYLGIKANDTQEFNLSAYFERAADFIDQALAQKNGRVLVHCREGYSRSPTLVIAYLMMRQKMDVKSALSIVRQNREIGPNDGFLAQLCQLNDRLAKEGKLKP
Mtb betalactam – beta-lactam sensitization of Mtb H37Rv | inhibition, % at 25 µM | AID 434955 | 0.27% of 330,000 active | M. tuberculosis H37Rv growth with meropenem, percent inhibition; call rule not given here;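 also: growth measured after seven days incubation then overnight dye step; 0% = bacteria only wells and 100% = bacteria with antibiotic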
Mtb FBA inh – inhibits M. tuberculosis FBA enzyme. P9WQA3. purified M. tuberculosis FBA, fluorescence read-out. inhibition, % at 1 µM. 2.3% of 360,000 active;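 also: 0% = vehicle and 100% = reference inhibitor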
Target sequence (P9WQA3 whole entry, looked up): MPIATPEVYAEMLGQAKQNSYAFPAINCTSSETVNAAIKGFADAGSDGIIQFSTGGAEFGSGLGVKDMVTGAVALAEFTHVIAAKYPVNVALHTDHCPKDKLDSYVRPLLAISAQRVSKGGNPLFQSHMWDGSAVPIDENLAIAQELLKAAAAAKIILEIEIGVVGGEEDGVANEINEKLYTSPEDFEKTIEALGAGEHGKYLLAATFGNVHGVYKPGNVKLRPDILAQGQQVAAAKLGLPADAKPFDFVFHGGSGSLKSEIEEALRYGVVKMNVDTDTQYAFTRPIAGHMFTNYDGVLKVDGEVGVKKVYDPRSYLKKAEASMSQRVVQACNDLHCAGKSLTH
Mtb hypoxia rep – reduces hypoxia-regulated biosensor signal in M. tuberculosis; M. tuberculosis hypoxia-regulated fluorescent reporter, fluorescence; AID 1159583; 0.1% of 300,000 active; fluorescence inhibition, % (no concentration beside the values); in the data active = fluorescence inhibition mostly above about 23%, no sharp cut-off; inactive = mostly below about 17%
Mtb FBA inh conf – Mtb FBA inhibition, confirmed | shares compounds with Mtb FBA inh | purified M. tuberculosis FBA, fluorescence read-out | inhibition, % at 1 µM | 78% of 5,600 active;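 also: 0% = vehicle wells and 100% = reference inhibitor wells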
GDH-TPI counter-2 – GDH-TPI inhibition counter-screen for FBA inhibitors; shares compounds with Mtb FBA inh; GDH-TPI coupled enzyme counterscreen, fluorescence; inhibition, % at 1 µM; 81% of 5,600 active; AID 652141; in the data active = inhibition above about 10%
* = called active by the depositor. An excerpt weighted towards active compounds, which were near 3.6% of everything screened. Rule as the data show it, unless noted: active = inhibition above about 27%; inactive = the rest.

How did CCc1ccc(C2CC=C(C(=O)O)C(c3ccccc3)N2S(=O)(=O)c2ccc(C)cc2)cc1 (stereo not given) do in these assays?
Mtb hypoxia rep: 3.4

How did S=c1[nH]nc(-c2ccccc2)n1N=C/C=C/c1ccco1 do in these assays?
Mtb hypoxia rep: 1.7

How did CCOc1ccc2nc(N(CCCN(C)C)C(=O)c3ccc4c(c3)CCCC4)sc2c1 do in these assays?
GDH-TPI counter-1: 9.9; DUSP3 inh: 21.8; Mtb betalactam: 60.7; Mtb FBA inh: 0.0; Mtb hypoxia rep: 20.8

How did COC(=O)Cc1c(C)c2ccc(OC(=O)c3ccccc3)cc2oc1=O do in these assays?
GDH-TPI counter-1: 8.1; DUSP3 inh: 8.7; Mtb betalactam: 93.9; Mtb FBA inh: 78.6*; Mtb hypoxia rep: 2.3; Mtb FBA inh conf: 98.7*; GDH-TPI counter-2: 90.4*

Results for N#Cc1nc(-c2ccco2)oc1NCc1ccco1 ?
GDH-TPI counter-1: 13.0; DUSP3 inh: 1.2; Mtb betalactam: -0.2; Mtb FBA inh: 40.1*; Mtb hypoxia rep: 6.7; Mtb FBA inh conf: 171.7*; GDH-TPI counter-2: 176.4*

What do the screens show for `CCCC(=O)N=C1SC2CS(=O)(=O)CC2N1c1ccc(-c2nc3ccc(C)cc3s2)cc1` (stereo not given)?
GDH-TPI counter-1: 16.3; DUSP3 inh: 13.6; Mtb betalactam: 2.9; Mtb FBA inh: 53.2*; Mtb hypoxia rep: 3.3; Mtb FBA inh conf: 140.6*; GDH-TPI counter-2: 103.0*

How did COc1cc(C=NNC(=O)CCN2CCN(C)CC2)cc2c1OCO2 do in these assays?
Mtb hypoxia rep: 3.3

Results for N#Cc1ccc(-c2nc3ccc(Cl)cn3c2Cc2cccc(F)c2)cc1 ?
Mtb FBA inh: 42.6*; Mtb FBA inh conf: active; GDH-TPI counter-2: 191.2*

What do the screens show for `N=c1c(S(=O)(=O)c2ccccc2)cc2c(=O)n3ccccc3nc2n1CCCN1CCOCC1`?
GDH-TPI counter-1: 9.6; DUSP3 inh: 18.5; Mtb betalactam: 2.5; Mtb FBA inh: 51.9*; Mtb hypoxia rep: -4.9; Mtb FBA inh conf: 48.1*; GDH-TPI counter-2: 38.2*

How did CC1CCC2(CC1)NC(=O)N(CC(=O)Nc1cccc(S(=O)(=O)N(C)c3ccccc3)c1)C2=O (stereo not given) do in these assays?
GDH-TPI counter-1: 3.5; Mtb FBA inh: 1.1

How did c1ccc(-c2nc(NCC3CC3)nc3ccsc23)cc1 do in these assays?
GDH-TPI counter-1: 1.3; Mtb FBA inh: 42.4*; Mtb FBA inh conf: 137.6*; GDH-TPI counter-2: 96.6*

Results for COc1ccc(-c2cc(C(=O)NC3CC3)c3ccccc3n2)cc1 ?
GDH-TPI counter-1: 0.8; DUSP3 inh: -19.8; Mtb betalactam: 7.3; Mtb FBA inh: 46.1*; Mtb hypoxia rep: 6.6; Mtb FBA inh conf: 104.4*; GDH-TPI counter-2: 87.6*

What do the screens show for `Cn1cccc1C=NNC(=O)c1ccccn1`?
Mtb hypoxia rep: 10.4

What do the screens show for `CC(CC(=O)NC1CCCCC1)=NNC(=O)c1ccccn1`?
Mtb hypoxia rep: 6.1

What do the screens show for `Cc1cccc(Cc2c(C)nc3c(C(=O)NCc4ccco4)cnn3c2C)c1`?
GDH-TPI counter-1: 4.9; DUSP3 inh: 7.1; Mtb FBA inh: 31.4*; Mtb hypoxia rep: -3.0; Mtb FBA inh conf: 194.3*; GDH-TPI counter-2: 148.5*

Results for COc1ccc(-c2cn3cccnc3n2)cc1NC(=O)CC(C)C ?
GDH-TPI counter-1: 22.9; DUSP3 inh: 38.0; Mtb betalactam: -1.4; Mtb FBA inh: 19.6; Mtb hypoxia rep: 8.6

How did Cc1cc(=O)oc2c(CN3CCCCC3)c(O)ccc12 do in these assays?
GDH-TPI counter-1: 16.4

Results for Cc1ccc(C2N=C(N)Nc3nc(=O)c4ccccc4n32)cc1 (stereo not given) ?
GDH-TPI counter-1: 3.4; DUSP3 inh: 12.5; Mtb betalactam: -4.8; Mtb FBA inh: 76.3*; Mtb hypoxia rep: 8.5; Mtb FBA inh conf: 9.1; GDH-TPI counter-2: 6.0

Results for COc1cc(OC)cc(C(=O)N[C@H](C(=O)OCc2cc(=O)oc3cc(C)ccc23)C(C)C)c1 ?
GDH-TPI counter-1: 6.5; DUSP3 inh: 4.4; Mtb betalactam: 0.0; Mtb FBA inh: -0.2; Mtb hypoxia rep: 6.6

How did CCCCCCCCCOC(=O)C1N2C(=O)C(NC(=O)COc3ccccc3)C2SC1(C)C (stereo not given) do in these assays?
Mtb hypoxia rep: 15.4

Results for O=C(COc1cc2oc(=O)c3c(c2cc1Cl)CCC3)NCCCN1CCCC1=O ?
GDH-TPI counter-1: 18.8; DUSP3 inh: 19.7; Mtb betalactam: 4.3; Mtb FBA inh: 3.9; Mtb hypoxia rep: 1.5

Results for S=c1[nH]nc(-c2ccco2)n1N=Cc1c(Cl)cccc1Cl ?
Mtb hypoxia rep: 10.7

How did C#CCOCCOCCOCCNc1nc(N2CCN(C(=O)C(C(C)CC)n3cc(C(N)CO)nn3)CC2)nc(N2CCN(C(=O)C(C(C)CC)n3cc(C(N)COC(=O)C(F)(F)F)nn3)CC2)n1 (stereo not given) do in these assays?
Mtb hypoxia rep: 15.4

Results for CCOC(=O)CNC(=O)c1ccc2[nH]c3ccccc3c2c1 ?
GDH-TPI counter-1: 7.8; DUSP3 inh: 35.6; Mtb betalactam: 8.5; Mtb FBA inh: 60.5*; Mtb hypoxia rep: 5.9; Mtb FBA inh conf: 4.2; GDH-TPI counter-2: -4.4

What do the screens show for `CCCCCCc1c(C)c2ccc(OCC(=O)N3CCC[C@H]3C(=O)O)c(C)c2oc1=O`?
GDH-TPI counter-1: 27.4; DUSP3 inh: 32.8; Mtb betalactam: -1.3; Mtb FBA inh: 81.0*; Mtb FBA inh conf: 148.1*; GDH-TPI counter-2: 113.2*

How did COc1c2ccoc2nc2c(OC)cccc12 do in these assays?
GDH-TPI counter-1: 14.2; DUSP3 inh: 23.4; Mtb betalactam: 3.7; Mtb FBA inh: 55.2*; Mtb hypoxia rep: 24.1; Mtb FBA inh conf: 112.8*; GDH-TPI counter-2: 97.0*

Results for COC(=O)C1=C(c2cc3ccccc3o2)CC2CCC1N2C(=O)N1CCC(O)CC1 (stereo not given) ?
Mtb hypoxia rep: 9.0

Results for S=C(NCC1CC1)NN=Cc1ccccc1Cl ?
Mtb hypoxia rep: 2.8

How did CCN1CCc2c(sc3c2c(NCc2ccco2)nc2nnnn23)C1 do in these assays?
GDH-TPI counter-1: 7.5; DUSP3 inh: -27.5; Mtb betalactam: 4.0; Mtb FBA inh: 64.2*; Mtb hypoxia rep: 1.8; Mtb FBA inh conf: 8.7; GDH-TPI counter-2: -2.2

What do the screens show for `Cc1ccc2[nH]c3c(c2c1)CCC3=O`?
GDH-TPI counter-1: 1.9; DUSP3 inh: 13.1; Mtb betalactam: -1.9; Mtb FBA inh: 65.0*; Mtb hypoxia rep: 4.1; Mtb FBA inh conf: active; GDH-TPI counter-2: 162.1*
